Test results taken from PubChem BioAssay.
Several values for one entry are separate records, joined by “and”; a condition that tells them apart may be missing. Equal entries are not always repeated. Activity calls are given as the source filed them.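 Rule for the calls, unless noted: active = normalized viability below 100% at a tested concentration; inactive = the rest.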

How the values were obtained:
[1] = sensitizers of A549 cells to miR-34 induction, primary screen, imaging, A549 dox-inducible miR-34, nuclei and caspase counts (AID 1347080;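 active = compounds whose cell count with miR-34 switched on is under 0.7 times the count with it off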); settings: A549 miR-34 inducible, Hoechst nuclei count, 48 h
[2] = survival rescue of mitochondrial mutant cells in low glucose, primary screen, MELAS cybrids, Rieske KO mouse fibroblasts, CellTiter-Glo (AID 1508586;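 active = mean z-score across replicates of 1.96 or higher in either the MELAS or the Rieske mutant cell line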;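 note: z relative to plate mean and SD of compound and empty wells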)
[3] = ovarian cancer cell viability with rucaparib, profiling panel, oncology-focused library, rucaparib conditional (AID 1508598); settings: patient-derived ovarian cancer cells, CellTiter-Glo viability, 144 h, stronger effect = lower value
[4] = LFS_MB_P medulloblastoma growth inhibition, cell-based, chromothripsis tumors, cisplatin or BGB combos (AID 1671449; in the data active = inhibition above about 80%;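 note: cells exposed for 96 hours; 0% = vehicle DMSO and 100% = killing by high DMSO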); settings: LFS_MB_P medulloblastoma cells
[5] = HDN33 neuroblastoma growth inhibition, cell-based, chromothripsis tumors, cisplatin or BGB combos (AID 1671450; in the data active = inhibition above about 80%;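 note: cells exposed to compound for four days; 0% = vehicle DMSO and 100% = cell killing by high DMSO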); settings: HDN33 neuroblastoma cells, stronger effect = higher value
[6] = ICB984 medulloblastoma cell growth inhibition, synergistic combos for chromothripsis tumors, cisplatin or BGB combos (AID 1671451; call rule not given here;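 note: cells exposed for 96 hours before readout; 0% = vehicle DMSO and 100% = killing by high DMSO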); settings: ICB984 medulloblastoma cells, drug combinations, stronger effect = higher value
[7] = LFS_MB_1R medulloblastoma cell growth inhibition, synergistic combos for chromothripsis tumors, cisplatin or BGB combos (AID 1671452; in the data active = inhibition above about 80%;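 note: cells exposed for 96 hours before readout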); settings: LFS_MB_1R medulloblastoma cells, stronger effect = higher value
[8] = HTB85 osteosarcoma cell growth inhibition, synergistic combos for chromothripsis tumors, BGB or cisplatin IC20 combos (AID 1671453; in the data active = inhibition above about 80%;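 note: cells exposed for 96 hours before readout; 0% = vehicle DMSO and 100% = high DMSO killing control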); settings: HTB85 osteosarcoma cells, drug combinations, stronger effect = higher value
[9] = CRL2098 osteosarcoma cell growth inhibition, synergistic combos for chromothripsis tumors, BGB or cisplatin IC20 combos (AID 1671454; in the data active = inhibition above about 80%;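 note: cells exposed for 96 h before readout; 0% = vehicle DMSO and 100% = killing by high DMSO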); settings: CRL2098 osteosarcoma cells, drug combinations, stronger effect = higher value
[10] = HD-MB03 medulloblastoma cell growth inhibition, synergistic combos for chromothripsis tumors, BGB or cisplatin IC20 combos (AID 1671455; in the data active = inhibition above about 83%;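 note: 0% = vehicle DMSO and 100% = high DMSO as cytotoxic control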); settings: HD-MB03 medulloblastoma cells, stronger effect = higher value
[11] = UWB1.289 ovarian carcinoma cell growth inhibition, synergistic combos for chromothripsis tumors, BGB or cisplatin combos (AID 1671456; in the data active = inhibition above about 80%;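 note: cells exposed to compound for four days; 0% = vehicle DMSO and 100% = killing by high DMSO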); settings: UWB1.289 ovarian carcinoma cells, stronger effect = higher value
[12] = LFS_MB_2R medulloblastoma cell growth inhibition, synergistic combos for chromothripsis tumors, cisplatin combos (AID 1671457; in the data active = inhibition above about 80%;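 note: cells exposed to compound for four days before readout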); settings: LFS_MB_2R medulloblastoma cells, stronger effect = higher value
[13] = MDA-MB-436 breast carcinoma cell growth inhibition, synergistic combos for chromothripsis tumors, BGB or cisplatin combos (AID 1671458; call rule not given here;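 note: cells exposed for 96 hours; 0% = vehicle DMSO and 100% = killing by high DMSO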); settings: MDA-MB-436 breast carcinoma growth inhibition, drug combinations, stronger effect = higher value
[14] = UWB1.289_BRCA1 ovarian cancer growth, cell-based, BGB or cisplatin combinations (AID 1671459; in the data active = inhibition above about 80%); settings: UWB1.289 BRCA1 ovarian carcinoma, drug combinations, stronger effect = higher value
[15] = growth inhibition of BT084 medulloblastoma cells, cell-based, ICGC_MB145, cisplatin and BGB IC40 combos (AID 1671461; in the data active = inhibition above about 80%;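 note: cells exposed to drugs for 96 hours; 0% = vehicle DMSO and 100% = high DMSO full killing control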); settings: drug combinations, stronger effect = higher value
[16] = growth inhibition of RCMB18 medulloblastoma cells, cell-based, cisplatin and BGB IC40 combos (AID 1671462; in the data active = inhibition above about 80%;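 note: cells exposed to compound for four days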); settings: stronger effect = higher value
[17] = growth inhibition of CRL1545 osteosarcoma cells, cell-based, cisplatin and BGB IC20 combos (AID 1671464; in the data active = inhibition above about 80%;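 note: cells exposed to compound for 96 hours before readout; 0% = vehicle DMSO and 100% = high DMSO killing control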); settings: stronger effect = higher value
[18] = measured here: combination with BGB IC40, at 0.05 µM
[19] = measured here: with BGB IC20 combination, at 0.5 µM
[20] = measured here: with cisplatin IC20 combination, at 0.5 µM
[21] = measured here: combination with cisplatin, at 0.5 µM
[22] = measured here: combination with cisplatin, at 5 µM

For CCOC(=O)NCCCC(=O)NCCc1ccccc1, the fold change ([1]; stronger effect = lower value, cell number ratio, induced over uninduced) was 0.978 (inactive), the fold change ([1]; measured here: relative caspase fold change +Dox/-Dox) was 0.408 and the cell count ([1]; measured here: total cells with miR-34 induction, stronger effect = lower value) was 8950. The cell count ([1]; measured here: total cells without miR-34 induction) was 9150, the z-score ([2]; MELAS cybrid survival, CellTiter-Glo 48 h, stronger effect = higher value) was -0.307 (inactive) and the z-score ([2]; Rieske KO mouse fibroblast survival, CellTiter-Glo 72 h) was 0.919. The viability ([3]; at 0.000305 µM, OCI-C5x cells, with rucaparib 10 µM, 100% = cells with rucaparib alone) was 123% (inactive), the viability ([3]; at 0.000305 µM, OCI-C5x cells, without rucaparib) was 98.5% (active) and the viability ([3]; at 0.000305 µM, OCI-P5x cells, with rucaparib 20 µM, 100% = cells with rucaparib alone) was 93.8% (active). For the same compound, the viability ([3]; at 0.000305 µM, OCI-P5x cells, without rucaparib) was 94.2% (active), the viability ([3]; at 0.00122 µM, OCI-C5x cells, with rucaparib 10 µM, 100% = cells with rucaparib alone) was 108% (inactive) and the viability ([3]; at 0.00122 µM, OCI-C5x cells, without rucaparib) was 102% (inactive). The viability ([3]; at 0.00122 µM, OCI-P5x cells, with rucaparib 20 µM, 100% = cells with rucaparib alone) was 95.3% (active), the viability ([3]; at 0.00122 µM, OCI-P5x cells, without rucaparib) was 93.4% (active) and the viability ([3]; at 0.00488 µM, OCI-C5x cells, with rucaparib 10 µM, 100% = cells with rucaparib alone) was 111% (inactive). For the same compound, the viability ([3]; at 0.00488 µM, OCI-C5x cells, without rucaparib) was 110% (inactive), the viability ([3]; at 0.00488 µM, OCI-P5x cells, with rucaparib 20 µM, 100% = cells with rucaparib alone) was 92.7% (active) and the viability ([3]; at 0.00488 µM, OCI-P5x cells, without rucaparib) was 96.6% (active). The viability ([3]; at 0.0195 µM, OCI-C5x cells, with rucaparib 10 µM, 100% = cells with rucaparib alone) was 116% (inactive), the viability ([3]; at 0.0195 µM, OCI-C5x cells, without rucaparib) was 115% (inactive) and the viability ([3]; at 0.0195 µM, OCI-P5x cells, with rucaparib 20 µM, 100% = cells with rucaparib alone) was 93.3% (active). For the same compound, the viability ([3]; at 0.0195 µM, OCI-P5x cells, without rucaparib) was 94.2% (active), the viability ([3]; at 0.0781 µM, OCI-C5x cells, with rucaparib 10 µM, 100% = cells with rucaparib alone) was 110% (inactive) and the viability ([3]; at 0.0781 µM, OCI-C5x cells, without rucaparib) was 108% (inactive). The viability ([3]; at 0.0781 µM, OCI-P5x cells, with rucaparib 20 µM, 100% = cells with rucaparib alone) was 94.7% (active), the viability ([3]; at 0.0781 µM, OCI-P5x cells, without rucaparib) was 99.6% (active) and the viability ([3]; at 0.313 µM, OCI-C5x cells, with rucaparib 10 µM, 100% = cells with rucaparib alone) was 117% (inactive). For the same compound, the viability ([3]; at 0.313 µM, OCI-C5x cells, without rucaparib) was 106% (inactive), the viability ([3]; at 0.313 µM, OCI-P5x cells, with rucaparib 20 µM, 100% = cells with rucaparib alone) was 88.9% (active) and the viability ([3]; at 0.313 µM, OCI-P5x cells, without rucaparib) was 104% (inactive). For the same compound, the viability ([3]; at 1.25 µM, OCI-C5x cells, with rucaparib 10 µM, 100% = cells with rucaparib alone) was 118% (inactive), the viability ([3]; at 1.25 µM, OCI-C5x cells, without rucaparib) was 111% (inactive) and the viability ([3]; at 1.25 µM, OCI-P5x cells, with rucaparib 20 µM, 100% = cells with rucaparib alone) was 89.5% (active). The viability ([3]; at 1.25 µM, OCI-P5x cells, without rucaparib) was 99.1% (active), the viability ([3]; at 5 µM, OCI-C5x cells, with rucaparib 10 µM, 100% = cells with rucaparib alone) was 116% (inactive) and the viability ([3]; at 5 µM, OCI-C5x cells, without rucaparib) was 109% (inactive). The viability ([3]; at 5 µM, OCI-P5x cells, with rucaparib 20 µM, 100% = cells with rucaparib alone) was 83.3% (active), the viability ([3]; at 5 µM, OCI-P5x cells, without rucaparib) was 89.3% (active) and the inhibition ([4]; at 0.5 µM, stronger effect = higher value) was -22.5% (inactive) and -16.6% (inactive). For the same compound, the inhibition ([4]; measured here: combination with BGB IC20, at 0.005 µM) was -34.5% and -4.15%, the inhibition ([4]; measured here: combination with BGB IC40, at 0.005 µM) was 74.6% and -15.4% and the inhibition [4, 18] was -17.3% and -8.02%. For the same compound, the inhibition ([4]; measured here: combination with cisplatin, at 0.5 µM, stronger effect = higher value) was -12.8% and -32.3%, the inhibition ([4]; measured here: combination with cisplatin, at 5 µM, stronger effect = higher value) was -34.9% and -31.3% and the inhibition ([5]; BGB combo, at 5 µM) was -65.3% and -26.9%. The inhibition ([5]; at 0.5 µM) was -38.5% (inactive) and -17.7% (inactive), the inhibition ([5]; cisplatin combo, at 5 µM) was -63.5% and -31.2% and the inhibition [5, 19] was -39.2% and -23.4%. For the same compound, the inhibition [5, 20] was -28% and -17.7%, the inhibition ([5]; single agent, at 5 µM) was -54.8% and -22.1% and the inhibition ([6]; BGB IC20 combo, at 0.005 µM) was -37.9% and -8.12%. The inhibition ([6]; BGB IC40 combo, at 0.005 µM) was -29.1% and -31.3%, the inhibition ([6]; BGB IC40 combo, at 0.05 µM) was -30% and -50.9% and the inhibition ([6]; at 0.5 µM) was -27.9% (inactive) and -27.3% (inactive). For the same compound, the inhibition ([6]; cisplatin combo, at 0.05 µM) was -36.7% and -56.9%, the inhibition ([6]; cisplatin combo, at 0.5 µM) was -28.4% and -31.6% and the inhibition ([6]; cisplatin combo, at 5 µM) was -21.8% and -22.7%. For the same compound, the inhibition ([6]; measured here: 5 uM single agent, at 5 µM) was -34% and -5.68%, the inhibition ([7]; at 0.5 µM) was -35.7% (inactive) and -30.1% (inactive) and the inhibition [7, 18] was -32.7% and -26.4%. For the same compound, the inhibition [7, 21] was -69.3% and -37.1%, the inhibition [7, 22] was -41.3% and -32.8% and the inhibition ([8]; at 0.5 µM) was -20.7% (inactive) and -9.16% (inactive). For the same compound, the inhibition ([8]; measured here: with BGB IC20, at 0.5 µM) was -7.26% and 6.66%, the inhibition ([8]; measured here: with BGB IC20, at 5 µM) was -10.7% and -19.1% and the inhibition ([8]; measured here: with cisplatin IC20, at 0.5 µM) was -27.1% and -24.2%. The inhibition ([8]; measured here: with cisplatin IC20, at 5 µM) was 18% and -25.8%, the inhibition ([8]; single agent, at 5 µM) was -17.5% and -2.77% and the inhibition ([9]; at 0.5 µM) was -89.4% (inactive) and -48.9% (inactive). The inhibition ([9]; measured here: combination with BGB at IC20, at 0.5 µM) was -73.5% and 13.5%, the inhibition ([9]; measured here: combination with cisplatin at IC20, at 0.5 µM) was -117% and -69.6% and the inhibition ([10]; at 0.5 µM) was -22.5% (inactive) and -0.04% (inactive). The inhibition ([10]; measured here: combo with BGB at IC20, at 0.5 µM) was -19.9% and -14.2%, the inhibition ([10]; measured here: combo with cisplatin at IC20, at 0.5 µM) was -31.5% and 17.9% and the inhibition ([11]; at 0.5 µM) was -19.7% (inactive) and -14.9% (inactive). The inhibition ([11]; measured here: inhibition with BGB combination, at 0.05 µM) was -30.7% and -21.8%, the inhibition ([11]; measured here: inhibition with cisplatin combination, at 0.05 µM) was -28.1% and -20.9% and the inhibition ([12]; at 0.5 µM) was -12.3% (inactive) and -24.7% (inactive). The inhibition [12, 21] was -9.92% and -32%, the inhibition [12, 22] was -15.4% and -22.8% and the inhibition ([13]; at 0.5 µM) was -30.7% (inactive) and -10.1% (inactive). The inhibition ([13]; measured here: BGB combination, at 0.5 µM) was -24.7% and -2.6%, the inhibition ([13]; measured here: BGB combination, at 5 µM) was -6.13% and -14.1% and the inhibition ([13]; measured here: cisplatin combination, at 0.5 µM) was -47% and -19.2%. The inhibition ([13]; measured here: cisplatin combination, at 5 µM) was -39.2% and -16.3%, the inhibition ([14]; BGB combination, concentration series, at 5 µM) was -32.5% and 1.48% and the inhibition ([14]; at 0.5 µM) was -24.6% (inactive) and -10.6% (inactive). For the same compound, the inhibition ([14]; cisplatin combination, concentration series, at 5 µM) was -5.77% and 15.9%, the inhibition ([15]; at 0.5 µM) was -9.48% (inactive) and -15.9% (inactive) and the inhibition ([15]; cisplatin combination, at 0.5 µM) was -0.569% and -16.9%. The inhibition ([15]; cisplatin combination, at 5 µM) was -138% and -1.29%, the inhibition ([15]; measured here: BGB IC40 combination 0.05 uM, at 0.05 µM) was -26.7% and -17.1% and the inhibition ([15]; single agent, at 5 µM) was -8.38% and 9.97%. The inhibition ([16]; at 0.5 µM) was -8.55% (inactive) and -27.8% (inactive), the inhibition ([16]; cisplatin combo, at 5 µM) was 7.25% and -23.2% and the inhibition ([16]; measured here: BGB IC40 combination, at 0.05 µM) was -14% and -29.5%. The inhibition [16, 21] was 4.17% and -12.7%, the inhibition ([16]; single agent, at 5 µM) was -2.65% and -61.4% and the inhibition ([17]; at 0.5 µM) was -24.2% (inactive) and -17.6% (inactive). For the same compound, the inhibition [17, 19] was -40% and -29.3%, the inhibition [17, 20] was -18.2% and -11.8% and the inhibition ([17]; single agent, at 0.05 µM) was -24.2% and 17.5%. The inhibition ([17]; single agent, at 5 µM) was 9.21% and -20.7%.
